Assay outcomes: PubChem, National Center for Advancing Translational Sciences (NCATS)
Shown is part of a subset that was picked to be rich in hits.
HTT aggregate: qHTS Multiplex Assay to Identify Dual Action Probes in a Cell Model of Huntington: Aggregate Formation (GFP). 1.1% of 220,000 active. Potency, µM (highest dose often 46.1 µM), usual class: inhibitors. PC12 HttQ103-GFP aggregates, Acumen cytometry, 40 h. AID 1688, 2009; note: nearly all actives have a fitted effect of over 60% in size
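Using laser scanning cytometry, GFP-positive aggregates were counted after lysis of PC12 cells induced with 100 nM tebufenozide to express HTT exon 1 Q103–GFP. Compounds were tested in titration.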
PNC assembly inh: High Content Assay for Compounds that inhibit the Assembly of the Perinucleolar Compartment; PC3M PTB-GFP, PNC prevalence imaging, 16 h; hits give low values; activity change (PNC), negative = inhibition, % at 10 µM; 3.1% of 140,000 active; AID 2417, 2010;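 active = readout at or below -70, meaning at least 70% loss of cells showing the perinucleolar compartment, a nuclear body marking cancer cells; inconclusive = readout between -30 and a set limit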
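Compounds are pinned in duplicate onto adhered PC3M cells stably expressing GFP-tagged PTB and incubated 16 h at 37 C. Cells are then fixed, nuclei stained with Hoechst, and PNC-positive cells counted.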
HTT cytoprotect: qHTS Multiplex Assay to Identify Dual Action Probes in a Cell Model of Huntington: Cytoprotection (ATP); AID 1471, 2008; 0.14% of 230,000 active; PC12 HTT-Q103 induced, cytoprotection, ATP luminescence, 40 h; Potency, µM (titrated, usually from 56.4 µM), usual class: activators; note: nearly all actives have a fitted effect of over 45% in size
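Stable PC12 Q103-GFP cells in serum-supplemented, phenol red-free DMEM; induction by tebufenozide at 100 nM final; compound dose series; cell viability quantified luminescently from ATP.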
Of the large screens only hits and unclear results are named; the others gave an inactive call. Unless noted, calls come from the whole dose curve; as a rule, active = well fitted curve in the direction sought with a large enough effect; inconclusive = small, poorly fitted or top-dose-only effect, or another doubt; inactive = no such curve, though single readings can be large; an effect the other way counts as inactive or inconclusive.

C[C@@H]1C[C@H]2OC(=O)C3(CO3)[C@H]2[C@H](O)[C@]2(C)C(=O)C3OC3[C@@H]12 (stereo partly drawn)	none (no result: PNC assembly inh)
C[C@]1(C(=O)O)[C@@H]2CC[C@@H](O2)[C@@]1(C)C(=O)O	none (no result: HTT aggregate, PNC assembly inh)
O=C1CC(=O)N(c2ccc3c(c2)OCO3)C(=O)N1	PNC assembly inh -95
CN1CCN(c2nc(Cl)ncc2F)CC1	none (no result: PNC assembly inh)
CNCC/C=C/c1cccnc1	none (no result: HTT aggregate, PNC assembly inh)
COc1ccc(C(C)=O)cc1CC(C(=O)c1ccc(C)cc1)N(C)C (stereo not drawn)	HTT aggregate inconclusive
COc1cc(/C=C/[N+](=O)[O-])ccc1O	HTT aggregate 25µM, PNC assembly inh -84 (no result: HTT cytoprotect)
CC(C)(C)NCC1(CO)SC(N)=NC1=O (stereo not drawn)	HTT aggregate 22µM
CCOP(=S)(OCC)SCC(=O)NC(C)(CC)C(=O)O (stereo not drawn)	PNC assembly inh -111
CCN(CC)c1ccc(C=C2C(=O)N(C)C(=S)N(C)C2=O)o1	none (no result: HTT cytoprotect)
CSCC[C@@H](N)P(C)(=O)O	none (no result: HTT aggregate, PNC assembly inh)
NC(=S)c1cn(C2OC(CO)C(O)C2O)c2ncnc(N)c12 (stereo not drawn)	HTT aggregate 2.8µM (no result: PNC assembly inh)
Cc1occc1C(=O)Nc1nnc(C(F)(F)F)s1	HTT aggregate 35µM, PNC assembly inh inconclusive
Cn1c(=O)c2c(nc(SCc3ccccc3)n2Cc2ccc(Cl)cc2)n(C)c1=O	HTT aggregate inconclusive
C[C@@]12Cc3cnc(-c4ccccc4)nc3C[C@@H]1CC[C@@H]1[C@H]3CC[C@@](C)(O)[C@]3(C)CC[C@@H]12	none (no result: HTT aggregate, PNC assembly inh)
CCn1cc(CN2CCCC(C(=O)c3cccc(OC)c3)C2)c(C)n1 (stereo not drawn)	none (no result: PNC assembly inh)
COc1ccc(-n2c(O)c(/C(C)=N/N3CCCCCC3)c(=O)[nH]c2=O)cc1	none (no result: PNC assembly inh)
Cc1nc2ccccc2c(=O)n1-c1cccc(O)c1	PNC assembly inh -107
CCOP(=S)(OCC)SCCSCC	none (no result: HTT aggregate, PNC assembly inh)
CNCCc1ccc(O)c(O)c1	none (no result: HTT aggregate, PNC assembly inh)
CCN1/C(=C\C=C\C2=[N+](CC)c3ccccc3C2(C)C)C(C)(C)c2ccccc21	HTT aggregate 0.56µM, PNC assembly inh inconclusive
CCCCC12CNCC(C)(CNC1)C2=O	none
C=C1C(=O)O[C@@H]2C[C@@H](C)[C@@H]3C=CC(=O)[C@@]3(C)[C@@H](O)[C@H]12	HTT aggregate 2.2µM, HTT cytoprotect inconclusive (no result: PNC assembly inh)
CCOC(=O)c1c(C)n(Cc2ccccc2)c2ccc(OCC(O)Cn3nc(C)cc3C)cc12 (stereo not drawn)	HTT aggregate inconclusive, PNC assembly inh -80
O=c1[nH]cc(N(CCCl)CCCl)c(=O)[nH]1	none (no result: PNC assembly inh)
C[N+]1([O-])[C@@H]2CC(OC(=O)[C@@H](CO)c3ccccc3)C[C@@H]1[C@H]1O[C@H]12 (stereo partly drawn)	none (no result: PNC assembly inh)
O=c1[nH]c(=S)n(-c2ccccc2)c(O)c1/C=N/N1CCCCC1c1cccnc1 (stereo not drawn)	none (no result: PNC assembly inh)
C[C@H](CN(C)C)C(C#N)(c1ccccc1)c1ccccc1	none (no result: HTT aggregate, PNC assembly inh)
CC(C)CNCCc1ccccn1	none (no result: HTT aggregate, PNC assembly inh)
S=C=NCc1ccccc1	none (no result: HTT aggregate, PNC assembly inh)
CCN(CC)c1ccc(/C=C/[N+](=O)[O-])cc1	none (no result: PNC assembly inh)
COc1ccc(C(C)=O)cc1CC(C(=O)c1ccccc1)N(C)C (stereo not drawn)	PNC assembly inh -94
Cc1ccc(-c2nc3ccccc3c(=O)n2-c2cccc(O)c2)cc1	none (no result: PNC assembly inh)
O=C(COc1ccc(Cl)cc1)NC1CN2CCC1CC2 (stereo not drawn)	none
CN(C)c1ccc(NC(=O)CN2C(=O)CN=C(c3ccccc3)c3ccccc32)cc1	none
C[CH2][Hg][S]c1ccccc1C(=O)O	HTT aggregate 2.5µM (no result: PNC assembly inh)
CN[C@@H]1C[C@@]2(C)O[C@@H]([C@@H]1OC)n1c3ccccc3c3c4c(c5c6ccccc6n2c5c31)C(=O)NC4	none (no result: HTT aggregate, PNC assembly inh)
O=c1[nH]cc(F)c(=O)[nH]1	HTT aggregate inconclusive, PNC assembly inh -115
Cc1cc(NC(=O)CCC(=O)N2CCC3(CC2)OCCO3)no1	PNC assembly inh -84
COc1ccc(C(=O)OC2C[C@H]3CC[C@@H](C2)N3C)cc1OC (stereo partly drawn)	none (no result: HTT aggregate, PNC assembly inh)
Brc1ccc(Oc2ccc(Br)cc2Br)c(Br)c1	none (no result: HTT aggregate, PNC assembly inh)
CCN1CCC2(CC1)NC(=O)c1ccccc1O2	none (no result: PNC assembly inh)
COc1cc(CN2CCCC(C(=O)c3sccc3C)C2)cc(Cl)c1O (stereo not drawn)	none (no result: PNC assembly inh)
CCCc1nc2ccc(Br)cc2c(=O)n1-c1ccc([N+](=O)[O-])c(C(F)(F)F)c1	HTT aggregate inconclusive, PNC assembly inh -96
CCCc1nnc(NC(=O)CCC(=O)N2CCC3(CC2)OCCO3)s1	none (no result: PNC assembly inh)
Cc1ccc(S(=O)(=O)N(C)C)cc1NC(=O)C(C)[N+]12CCN(CC1)CC2 (stereo not drawn)	none (no result: PNC assembly inh)
CN1C(=O)C(=Cc2ccc(N3CCCCC3)o2)C(=O)N(C)C1=S	PNC assembly inh -100
CC[n+]1c(/C=C/C=C/c2ccc(N(C)C)cc2)sc2ccccc21	HTT aggregate inconclusive (no result: PNC assembly inh)
Cc1cccc(-n2c(O)c(C)c(=O)[nH]c2=S)c1	none (no result: PNC assembly inh)
Oc1c(Br)cc(Br)cc1Oc1ccc(Br)cc1Br	HTT aggregate 13µM (no result: HTT cytoprotect)
CCc1ccc(-n2c(O)c(/C=N/N3CCCCC3c3cccnc3)c(=O)[nH]c2=O)cc1 (stereo not drawn)	PNC assembly inh -100
COc1cc2c(cc1OC)[C@@H]1C(=O)c3ccc4c(c3O[C@@H]1CO2)C[C@H](C(C)C)O4	none (no result: PNC assembly inh)
CC(C)COC(=O)c1ccccc1C(=O)OCC(C)C	none (no result: PNC assembly inh)
COc1cc2c(cc1OC)C13CCN4CC5=CCOC6CC(=O)N2C1C6C5CC43 (stereo not drawn) (tested in a mixture with another compound)	none (no result: PNC assembly inh)
CC[n+]1c(/C=C/N(C)c2ccccc2)sc2ccc(Cl)cc21	HTT aggregate 13µM
O=C1NC(=O)N(c2ccc3c(c2)OCO3)C(=O)/C1=C\c1ccsc1	none (no result: PNC assembly inh)
C=C(C)c1cccc(C(C)(C)NC(=O)NC2CN3CCC2CC3)c1 (stereo not drawn)	PNC assembly inh -94
CCOC(=O)c1c(C)n(Cc2ccccc2)c2ccc(OCC(O)Cn3nc(C)nc3C)cc12 (stereo not drawn)	none
CNP(=S)(NC)OCCOc1ccc(OC)cc1	none
c1ccc(C2CNCc3ccccc32)cc1 (stereo not drawn)	none (no result: HTT aggregate, PNC assembly inh)
C[C@]12O[C@H](C[C@]1(O)CO)n1c3ccccc3c3c4c(c5c6ccccc6n2c5c31)CNC4=O	HTT aggregate 1.6µM (no result: PNC assembly inh)
CCNC(=O)[C@@H]1O[C@@H](n2cnc3c(N)ncnc32)[C@@H](O)[C@H]1O	none (no result: HTT aggregate, PNC assembly inh)
